Hits are enriched below; roughly 10% of the tested compounds scored in any of these assays.
GLS inh – glutaminase GLS (human) inhibition | Potency, µM (series often up to 45.5 µM), inactives show at the top dose activity change, negative = inhibition, actives largely listed as inhibitors | GLS enzymatic activity, qHTS titration | O94925 | AID 624170 | 410,000 tested, 0.21% active; also: % is scaled to controls: 0 for no effect and ±100 for the full control effect
Target sequence (O94925 whole entry, looked up): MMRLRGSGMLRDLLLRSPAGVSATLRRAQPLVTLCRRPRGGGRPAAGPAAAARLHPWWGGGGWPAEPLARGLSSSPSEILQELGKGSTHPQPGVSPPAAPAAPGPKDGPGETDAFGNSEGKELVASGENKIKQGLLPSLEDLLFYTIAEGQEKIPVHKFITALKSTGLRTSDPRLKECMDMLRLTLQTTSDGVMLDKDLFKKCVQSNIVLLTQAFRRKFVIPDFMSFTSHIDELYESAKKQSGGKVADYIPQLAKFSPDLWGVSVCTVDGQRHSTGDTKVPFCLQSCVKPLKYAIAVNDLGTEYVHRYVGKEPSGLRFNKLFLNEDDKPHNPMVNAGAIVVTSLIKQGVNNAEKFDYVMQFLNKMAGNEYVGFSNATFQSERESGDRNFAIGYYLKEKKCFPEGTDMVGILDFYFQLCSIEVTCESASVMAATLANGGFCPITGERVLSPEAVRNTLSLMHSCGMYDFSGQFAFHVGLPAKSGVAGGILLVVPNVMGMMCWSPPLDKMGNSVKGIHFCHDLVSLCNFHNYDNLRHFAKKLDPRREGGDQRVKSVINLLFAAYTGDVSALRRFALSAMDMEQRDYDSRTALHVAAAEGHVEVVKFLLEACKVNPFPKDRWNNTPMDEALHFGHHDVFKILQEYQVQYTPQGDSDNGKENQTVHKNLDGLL
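Coupled fluorescence readout: glutamate oxidase/HRP/Amplex Red detect glutamate formed by hKGA from L-glutamine (1 mM solution added). Buffer 45 mM KH2PO4 pH 8.2, 0.02% Tween-20; reads at t0 and 30 min RT.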
JMJD2A Tudor – inhibitors of human JMJD2A Tudor domain | Potency, µM (doses to about 114 µM), inactives show top-dose activity change, negative = inhibition, hits mostly inhibitors | AID 504339 | AlphaScreen JMJD2A-Tudor / H3K4me3 peptide binding | 390,000 tested, 4.4% active | O75164; also: % is scaled to controls: 0 for no effect and ±100 for the full control effect; nearly all actives have a fitted effect of over 50% in size
G9a inh – blocks human histone lysine methyltransferase G9a | 350,000 tested, 8.8% active | Q96KQ7 | G9a H3K9 monomethylation, AlphaScreen, 2 h | Potency, µM (doses to about 102 µM), without a hit: at the highest dose activity, negative = inhibition, hits mostly inhibitors; also: % is scaled to controls: 0 for no effect and ±100 for the full control effect; nearly all actives have a fitted effect of over 75% in size
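Enzyme 20 nM + cpd, 15 min RT; add b-H3K9 pep 500 nM / SAM 20 uM; 2 h RT; anti-H3K9me1 Ab 0.5 ug/mL + SA donor / anti-rabbit acceptor beads 20 ug/mL each, 10 min; AlphaScreen read.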
BAZ2B block – inhibitors of human BAZ2B bromodomain. AlphaScreen BAZ2B-H3K14Ac peptide displacement. AID 504333. Q9UIF8. Potency, µM (highest dose often 114 µM), for inactives: top-dose activity change, negative = inhibition, most hits filed as inhibitors. 360,000 tested, 4.4% active; also: % is scaled to controls: 0 for no effect and ±100 for the full control effect; nearly all actives have a fitted effect of over 60% in size
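AlphaScreen luminescence quantifies BAZ2B engagement of H3K14Ac peptide; the protein and biotinylated peptide are both at 50 nM final, buffer PBS pH 7.4 with 0.01% Tween-20, all steps at room temperature.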
L3MBTL1 inh – blocks human L3MBTL1. AlphaScreen L3MBTL1–H3K9me1 peptide binding. Potency, µM (highest dose often 57.1 µM), inactives show top-dose activity, negative = inhibition, actives largely listed as inhibitors. 230,000 tested, 0.66% active. AID 485360; also: % is scaled to controls: 0 for no effect and ±100 for the full control effect; nearly all actives have a fitted effect of over 60% in size
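Displacement of a biotinylated histone H3(1-15) peptide monomethylated at Lys9 (75 nM) from L3MBTL1 (50 nM) was measured by AlphaScreen after a 30 min room-temperature compound incubation; cefsulodin titration served as intraplate control.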
HP1b binding inh – blocks HP1-beta chromodomain binding to methylated histone tails. P83916. AlphaScreen HP1-beta / biotin-H3K9me3 peptide binding. Potency, µM (highest dose often 114 µM), for inactives: at the top dose activity change, negative = inhibition, actives largely listed as inhibitors. 390,000 tested, 0.56% active. AID 540317; also: nearly all actives have a fitted effect of over 70% in size
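HP1-beta protein (50 nM final) preincubated 30 min at room temperature with biotinylated H3(1-18)K9me3 peptide (50 nM) in PBS pH 7.4, 0.01% Tween-20, then compound added for 30 min. AlphaScreen streptavidin donor/nickel chelate acceptor beads (10 ug/mL final), 30 min dark, luminescence read.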
An asterisk follows results filed as active; ? = inconclusive; . = no result given; ! = not active in a repeat; [ ] = another dose, or the depositor's remark. Calls follow the shape of the dose curve; as a rule, active = well fitted curve in the direction sought with a large enough effect; inconclusive = small, poorly fitted or top-dose-only effect, or another doubt; inactive = no such curve, though single readings can be large; an effect the other way counts as inactive or inconclusive. Potency is read from the fitted curve at half-maximal effect.

SMILES	GLS inh	JMJD2A Tudor	G9a inh	BAZ2B block	L3MBTL1 inh	HP1b binding inh
CCOc1ccccc1CNC(=O)c1ccc(Cn2c(SCc3ccccc3)nc3cccnc32)cc1	-4%	-24%	-4%[59 µM]	-3%	.	18%
COc1ccc(CNCC(O)COc2ccc3[nH]c(=O)ccc3c2)cc1OC (stereo not given)	-6%	.	.	.	.	.
COc1ccc(-c2csc(Nc3cccc(C)n3)n2)cc1	-15%	-32%	-14%	-8%	-11%	-3%
CCN1CCN(CCNC(=O)c2ccc3c(c2)N(Cc2ccc(F)cc2)C(=O)/C(=C/c2ccccc2)S3)CC1	5%	?	?	40µM*	.	?
COc1ccc(NC(=O)c2ccc(-c3ccccc3Cl)o2)cc1	3%	-7%	79µM*	-4%	11%	28%
COc1cc2[nH]c3c(Cl)ncnc3c2cc1OC	-3%	-12%	?	45µM*	-13%	20%
CCN(CC)c1ccc(/C=N/Nc2nc(C)cc(=O)[nH]2)c(O)c1	7%	-22%	-9%[59 µM]	-15%	-27%	23%
Cc1ccccc1C(=O)NCC(c1ccc(N(C)C)cc1)N1CCCC1 (stereo not given)	23%	?	-35%[59 µM]	?	.	-19%
CCOC(=O)Cc1ccc(NC(=O)N2CC(C)Oc3ccc(Cl)cc32)cc1 (stereo not given)	-11%	4%	-23%[59 µM]	-3%	.	58%
COc1ccc(OC)c2[nH]c(=O)c(CCNC(=S)NC(C)(C)C)cc12	14%	-27%	-43%	.	.	4%
O=C(NC(=S)Nc1ccc2c(c1)OCCO2)c1cccc(Br)c1	19%	?	?	?	-8%	?
O=C(CSc1ccccc1C(=O)NCc1ccccc1)NC1CCCCCCC1	3%	89µM*	10µM*	-5%	3%	10%
COc1ccccc1NC1=CC(=O)CC(c2ccccc2)C1 (stereo not given)	6%	-7%	?	2%	-3%	29%
COc1ccc(NC(=O)CSc2ncc(-c3ccc(F)cc3)n2Cc2ccco2)cc1	-8%	56µM*	28µM*	32µM*	?	?
Cc1cc(C)cc(NC(=O)CN(C)S(=O)(=O)c2ccc3[nH]c4c(c3c2)CCCC4)c1	-4%	?	?	-35%	.	8%
CCN1CCN(Cc2ccc(NC(=O)c3ccc(C)c(NC(=O)c4ccnnc4)c3)cc2C(F)(F)F)CC1	0%	-14%	-11%[12.7 µM]	0%	.	47%
CC(Cc1n[nH]c(=S)n1N)c1ccccc1 (stereo not given)	30%	3.2µM*	7.9µM*	15%	.	?
Cc1cccc(-c2cc3nc4c(c(NCc5ccco5)n3n2)CCCC4)c1	5%	79µM*	0%[59 µM]	-7%	-8%	-13%
COc1ccc(-n2cnc3cc(NCc4cccs4)ccc32)cc1	28%	-15%[11.4 µM]	?	18µM*	?	40µM*
Cc1[nH][nH]c(=O)c1C(c1c(C)[nH][nH]c1=O)c1cn(Cc2ccc(F)cc2)c2ccccc12	24%	50µM*	8.9µM*	45µM*	?	?
CCCCn1c(SCc2nc3ccccc3s2)nc2ccccc2c1=O	12%	-11%	5%[59 µM]	3%	0%	83%
COc1ccccc1NC(=O)CSc1nncn2c1cc1sccc12	-1%	-3%	-24%[59 µM]	-14%	.	31%
Cc1cc(C)cc(-n2c(C)cc(/C=N\NC(=O)COc3cccc4cccnc34)c2C)c1	2%	?	45µM*	?	-10%	2%
CN1CCN(c2ncc3nc(-c4ccccc4)c(=O)n(C4CC4)c3n2)CC1	.	.	13%[0.501 µM]	.	.	.
Cc1nnc(-c2cccc(Br)c2)c2cn(-c3ccccc3)nc12	-4%	?	8%	2%	4%	5%
SMILES	GLS inh	JMJD2A Tudor	G9a inh	BAZ2B block	L3MBTL1 inh	HP1b binding inh
Cc1ccc([N+](=O)[O-])cc1N=C(c1ccc([N+](=O)[O-])cc1)N1CCOCC1	-12%	79µM*	-19%[59 µM]	?	-8%	?
O=C(NCCN1CCOCC1)C1CCN(Cc2ccccc2O)CC1	22%	1.4µM*	22µM*	45µM*	.	?
O=[N+]([O-])c1ccccc1S(=O)(=O)N1CCN(c2ccccc2)CC1	-5%	?	3%	?	-28%	5%
CCC(=O)N1CCc2cc(S(=O)(=O)CCC(=O)Nc3cc(Cl)ccc3OC)ccc21	10%	14µM*	13µM*	.	.	8%
CCOc1ccc(NC(=O)Cn2c(=O)n(-c3cccc(OC)c3)c(=O)c3c4c(sc32)CCCC4)cc1	0%	-7%	9%[59 µM]	-1%	.	22%
c1ccc(-n2cnc3cc(NCc4ccco4)ccc32)cc1	-13%	79µM*	11µM*	?	-25%	?
CCC(C(=O)Nc1cccc(-c2cn3cccnc3n2)c1)c1ccccc1 (stereo not given)	1%	-20%	0%[59 µM]	-18%	.	28%[57 µM]
O=C(NNc1c2ccccc2nc2ccccc12)c1ccc(Cl)cc1	0%	-23%	35µM*	?	.	-2%
OCCNCCOCCOc1ccccc1-c1ccccc1	-10%	3.2µM*	8.9µM*	?	-3%	?
Nc1nc(CSc2nnnn2-c2ccccc2)nc(N2CCCc3ccccc32)n1	-11%	-12%	-6%[59 µM]	-4%	-22%	16%
CCCCCCCCCCOCC(O)CN (stereo not given)	-7%	.	1%[12.7 µM]	.	.	.
Oc1ccc(CN2CCC(Cc3ccccc3)CC2)c2cccnc12	0%	25µM*	35µM*	20µM*	.	17%
Cc1cccc(/C=C2\CS/C(=C\c3cccc(C)c3)C2=O)c1	13%	?	?	50µM*	.	?
COc1ccc(CSc2nnc(N)s2)cc1F	-4%	-24%	45µM*	-26%	-4%	40%
Cc1nc2c(o1)CCc1ccccc1C2N1CCN(C)CC1 (stereo not given)	0%	89µM*!	6%[59 µM]	-36%	?	7%
CCSC1=C(C#N)C2(CCCC2)C(C#N)=C(N)N1	?	?	20µM*	-3%	-9%	-14%
O=C1CC(N2CCOCC2)C(=O)N1c1cccc(Cl)c1 (stereo not given)	0%	-7%	45µM*	9%	12%	56%
O=C(Nc1cccc(F)c1)[C@H](CSCc1ccccc1)N1Cc2ccccc2C1=O	0%	-16%	-39%[59 µM]	-12%	.	28%
O=C(O)c1cc(N/N=C/c2ccc(-c3ccccc3)cc2)ccc1Cl	?	32µM*	17%[0.501 µM]	?	.	-25%

High-throughput results from PubChem BioAssay.
